Assay in all cases: NCI-60 one-dose screen, 48 h (100 = growth as untreated, 0 = no growth, -100 = all killed)
Experiment [1] has as its system BT-549 breast. The settings on record: 10 µM unless noted.
Experiment [2] relates to MDA-MB-435 melanoma. The conditions noted are these: 10 µM unless noted.
In experiment [3] the test system is SW-620 colon. The conditions noted are these: 10 µM unless noted.
Experiment [4] deals with MCF7 breast. The conditions noted are these: 10 µM.
The test system of experiment [5] is HCT-116 colon. The settings on record: 10 µM unless noted.
Experiment [6] deals with HCC-2998 colon. The settings on record: 10 µM unless noted.
Experiment [7] relates to KM12 colon. The settings on record: 10 µM unless noted.

Molecules are shown by their SMILES. Compounds without any hit were thinned out: in the full panel of roughly 83,000, 20% have a hit.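 Cell lines were cultured in 96-well plates, exposed to a single compound concentration, and assessed for percent growth 48 hours later.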 Values without a mark were called inactive. Calls of active or inactive are those of the source. The calls were made as follows: active = growth percent below 10; inactive = the rest.

For `COc1ccc(/C=C2/SC(=O)N(CC(=O)N3CCN(c4cc5c(cc4F)c(=O)c(C(=O)O)cn5C4CC4)CC3)C2=O)cc1`, the growth in experiment [1] was 96.1%; in experiment [2], 102%; in experiment [3], 98.2%; in experiment [4] it was 96%; in experiment [5] it was 100%; in experiment [6], 105%. In addition, the growth in experiment [7] was 105%.
As to `COC(=O)/C(=C\c1c(C)[nH]c2ccccc12)S(=O)(=O)c1ccccc1`, the growth in experiment [1] is 29.8%; in experiment [2], 13.9%; in experiment [3] it was 30.4%; in experiment [4], 6.71% (active); in experiment [5] it was 29.5%; in experiment [6], 5.21% (active). Also, the growth in experiment [7] is -13.2% (active).
For `O=C(NC1CCN(Cc2ccccc2)CC1)c1cc(C(=O)NC2CCN(Cc3ccccc3)CC2)cc(C(=O)NC2CCN(Cc3ccccc3)CC2)c1`, the growth in experiment [1] was 70.5%; in experiment [2] it was 70.4%; in experiment [3], 84.6%; in experiment [4], 57.3%; in experiment [5] it was 66.1%; in experiment [6] it was 107%. The growth in experiment [7] is 90.8%.
For the compound `CCCN1C(=O)N(CCC)C2C1NN=c1s/c(=C3\C(=O)N(C(C)C)c4ccccc43)c(=O)n12` (stereo not given), the growth in experiment [1] was 47.7%; in experiment [2] it was -7.13% (active); in experiment [3], 35.9%; in experiment [4] it was 15.4%; in experiment [5] it was 20%; in experiment [6], 65.3%. Further, in experiment [7], the growth is 26.9%.
With `Cc1cccc2c(=O)c3c(sc12)c(N1CCNCC1)nc1ccccc13`, the growth in experiment [1] is 80%; in experiment [2] it was 62.5%; in experiment [3] it was 27.6%; in experiment [4], 26.7%; in experiment [5], 26.9%; in experiment [6], 47.5%. In experiment [7], the growth is 51.3%.
As to `COc1ccc(-c2nsc3c2NC(=O)CC3c2cccc(OC)c2)cc1` (stereo not given), the growth was 39.6% in experiment [1]; -30.6% (active) in experiment [2]; 27.2% in experiment [3]; 18.3% in experiment [4]; 29% in experiment [5]; 57.4% in experiment [6]. Also, the growth in experiment [7] was 36.2%.
For the compound `Nc1ncnc(N)c1NC(=O)c1ccc(OCc2ccccc2)cc1`, the growth was 107% in experiment [1]; 109% in experiment [2]; 98.1% in experiment [3]; 103% in experiment [4]; 111% in experiment [5]; 115% in experiment [6]. In experiment [7], the growth is 104%.
Regarding `CNCCNc1nc2ccccc2c2c(=O)c3cc(OC)ccc3sc12`, the growth was 76.1% in experiment [1]; -86.1% (active) in experiment [2]; -78.3% (active) in experiment [3]; -56.9% (active) in experiment [4]; -82.3% (active) in experiment [5]; -75.7% (active) in experiment [7].
Consider `CC1=CCC(OC(=O)C(C)(C)CCC(O)(C(=O)OC2(C(C)C)CCC3(C)OC3C2)C(C)C)(C(C)C)CC1` (stereo not given), for which the growth in experiment [1] was -88.6% (active); in experiment [2], -98% (active); in experiment [3], -62.1% (active); in experiment [4], -61.1% (active); in experiment [5], -41.2% (active); in experiment [6], -72.8% (active). The growth in experiment [7] is -79% (active).
Turning to `Fc1cccc(COc2ccc(Nc3ncnc4onc(-c5ccccc5)c34)cc2)c1`, the growth is 12.8% in experiment [1]; -54.7% (active) in experiment [2]; 19.8% in experiment [3]; 14% in experiment [4]; 8.15% (active) in experiment [5]; 9.52% (active) in experiment [6]. Besides, the growth in experiment [7] is 9.57% (active).
As for `OC(CNC1CCCCC1)Cn1c2ccc(I)cc2c2cc(I)ccc21` (stereo not given), the growth is 85.9% in experiment [1]; 66.9% in experiment [2]; 79.5% in experiment [3]; 69.9% in experiment [4]; 65.2% in experiment [5]; 94.3% in experiment [6]. The growth in experiment [7] was 74.5%.
`Clc1ccc(-c2nnc(COc3ccc(C4=NNC(c5ccco5)C4)cc3)o2)cc1` (stereo not given): the growth is 81.6% in experiment [1]; 93.1% in experiment [2]; 94.5% in experiment [3]; 17.3% in experiment [4]; 86.1% in experiment [5]; 82.3% in experiment [6]. Moreover, the growth in experiment [7] is 70.9%.
Regarding `COC(=O)/C(CCC=C(C)C)=C1\[C@@H](OC(C)=O)C[C@@]2(C)[C@H]1CC(=O)N[C@H]1[C@@]3(C)CCNC(=O)[C@@H](C)[C@@H]3CC[C@@]12C`, the growth in experiment [1] is 107%; in experiment [2], 105%; in experiment [3], 103%; in experiment [4], 93%; in experiment [5], 101%; in experiment [6], 103%. In experiment [7], the growth is 102%.
Regarding `CCOC(=O)CSc1c(-c2ccccc2)c2cc(Cl)ccc2[nH]c1=O`, the growth was 103% in experiment [1]; 99.8% in experiment [2]; 102% in experiment [3]; 93.3% in experiment [4]; 92.1% in experiment [5]; 103% in experiment [6]. The growth in experiment [7] was 98.1%.
Turning to `Nc1nc(Nc2cccc(F)c2)nc2ccccc12`, the growth in experiment [1] was 75.7%; in experiment [2] it was 18.6%; in experiment [3], 35.1%; in experiment [4], 41.5%; in experiment [5], 23.1%; in experiment [6], -59.9% (active). For the same compound, the growth in experiment [7] was 59.2%.
`COc1ccc(CCN2CCC(CN(C)Cc3cnn(-c4ccccc4)c3)CC2)cc1`: the growth in experiment [1] was 32.5%; in experiment [2], 38.1%; in experiment [3], 26%; in experiment [4], 12.4%; in experiment [5], 21.5%; in experiment [6] it was 21.5%. For the same compound, the growth in experiment [7] is 22.5%.
Take `Cn1cc([C@@H]2Nc3ccc4[nH]ncc4c3[C@H]3[C@H]4CCC(C4)[C@H]32)c(C(F)(F)F)n1`: the growth in experiment [1] is 54.6%; in experiment [2], -1.69% (active); in experiment [3] it was 23.5%; in experiment [4], 25%; in experiment [5], 27.6%; in experiment [7], 36.5%.
On to `CCN(CC)CCCNc1ccnc2cc3ccccc3cc12`, for which the growth was 94.2% in experiment [1]; 87.3% in experiment [2]; 83% in experiment [3]; 81.7% in experiment [4]; 60.1% in experiment [5]; 78.7% in experiment [6]. The growth in experiment [7] is 80.8%.
In the case of `O=C(/C=C/c1ccc(C(F)(F)F)cc1)c1ccc(Nc2nc(NCCO)nc(Nc3ccc(Cl)cc3)n2)cc1`, the growth is 57.9% in experiment [1]; 47.7% in experiment [2]; 0.404% (active) in experiment [3]; -43.1% (active) in experiment [4]; -85.6% (active) in experiment [5]; -30.2% (active) in experiment [6]. Besides, in experiment [7], the growth is -51.2% (active).
Consider `OCCNc1nc(Nc2ccc(C3=NN(c4cc(Cl)cc(Cl)c4)C(c4ccc(C(F)(F)F)cc4)C3)cc2)nc(N2CCOCC2)n1` (stereo not given), for which the growth is 99.3% in experiment [1]; 66.5% in experiment [2]; 94% in experiment [3]; 30.1% in experiment [4]; 66.8% in experiment [5]; 76.3% in experiment [6]. In addition, the growth in experiment [7] was 68.6%.
In the case of `O=c1c(-c2nc3ccccc3[nH]2)cc2ccccc2n1Cc1cn(Cc2ccccc2Cl)nn1`, the growth in experiment [1] was 13.3%; in experiment [2], 15.1%; in experiment [3] it was 37.5%; in experiment [4], 26.2%; in experiment [5], 18.2%; in experiment [6], 78.3%. For the same compound, in experiment [7], the growth is 45.5%.
Consider `CC1CCCCN1CCCNC(=O)c1ccc2c(c1)sc1nc(-c3ccc(F)cc3)cn12` (stereo not given), for which the growth in experiment [1] is 91%; in experiment [2] it was 109%; in experiment [3], 105%; in experiment [4] it was 99.5%; in experiment [5], 89.7%; in experiment [6] it was 88.7%. For the same compound, in experiment [7], the growth is 101%.
In the case of `O=c1oc2ccc(Br)cc2c(=O)n1-c1ccc(Br)cc1F`, the growth is -19.4% (active) in experiment [1]; -8.23% (active) in experiment [2]; 5.96% (active) in experiment [3]; 0.224% (active) in experiment [4]; -40.2% (active) in experiment [5]; 1.75% (active) in experiment [6]. The growth in experiment [7] was -20% (active).
Take `O=c1c(-c2nc3ccccc3[nH]2)cc2ccccc2n1Cc1cn(Cc2ccc(N3CCOCC3)cc2)nn1`: the growth in experiment [1] is 45.9%; in experiment [2] it was 76.6%; in experiment [3], 70.7%; in experiment [4] it was 56.8%; in experiment [5], 83.6%; in experiment [7], 87.3%.

The values are drawn from PubChem BioAssay (NCI).
